The text below walks through data of PubChem BioAssay (Tox21).

SMILES strings stand for the structures. Records with an inconclusive call do not appear. A call without a number means that no potency is given here. Calls of active or inactive are those of the source. Calls follow the shape of the dose curve; as a rule, active = well fitted inhibition curve with a large enough effect in the signal ratio in the repeat runs (not every such curve was filed as active); inconclusive = weak or mixed curves, or effect the other way; inactive = no such curve, though single readings can be large or run the other way; the % refers to the signal ratio.
Potency is read from the fitted curve at half-maximal effect.

Chain of Glucocorticoid receptor (Homo sapiens) (P04150 whole entry, looked up): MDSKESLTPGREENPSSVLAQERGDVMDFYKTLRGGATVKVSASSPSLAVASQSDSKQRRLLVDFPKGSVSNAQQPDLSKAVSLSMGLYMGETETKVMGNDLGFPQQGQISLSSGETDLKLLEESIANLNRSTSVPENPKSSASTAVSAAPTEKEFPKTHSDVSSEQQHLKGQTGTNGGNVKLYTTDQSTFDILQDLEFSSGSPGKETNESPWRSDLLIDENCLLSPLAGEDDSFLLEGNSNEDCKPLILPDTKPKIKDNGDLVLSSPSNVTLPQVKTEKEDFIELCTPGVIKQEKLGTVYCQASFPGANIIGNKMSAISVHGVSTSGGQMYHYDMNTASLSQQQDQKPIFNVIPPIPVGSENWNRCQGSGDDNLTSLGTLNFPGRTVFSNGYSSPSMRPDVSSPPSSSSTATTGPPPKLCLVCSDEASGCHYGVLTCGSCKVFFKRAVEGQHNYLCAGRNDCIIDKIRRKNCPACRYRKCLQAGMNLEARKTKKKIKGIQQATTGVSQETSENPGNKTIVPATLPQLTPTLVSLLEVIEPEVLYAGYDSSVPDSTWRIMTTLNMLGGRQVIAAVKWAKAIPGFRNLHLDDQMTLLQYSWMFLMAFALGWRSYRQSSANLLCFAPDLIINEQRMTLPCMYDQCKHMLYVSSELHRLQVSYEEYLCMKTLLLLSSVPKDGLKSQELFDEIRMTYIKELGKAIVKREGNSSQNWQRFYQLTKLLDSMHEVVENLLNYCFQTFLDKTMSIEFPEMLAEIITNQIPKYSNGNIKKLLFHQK

The target in this test is Glucocorticoid receptor (Homo sapiens) (UniProt P04150). The experiment in a line: qHTS assay to identify small molecule antagonists of the glucocorticoid receptor (GR) signaling pathway (AID 720692). The note with it: GR-bla HeLa, beta-lactamase FRET ratio, dexamethasone-stimulated, 18 h; series mostly up to 58.5 µM. An excerpt:
U.S. Tox21 Program National Center for Advancing Translational Sciences [NCATS] NIH Chemical Genomics Center [NCGC] U.S. Environmental Protection Agency [EPA] National Institutes of Environmental Health Sciences [NIEHS] National Toxicology Program [NTP] U.S. Food and Drug Administration [FDA] Tox21 Assay Overview: The Glucocorticoid receptor (GR) is one of the members of the nuclear receptor family of ligand-dependent transcription factors. GR plays a critical role in carbohydrate, protein and lipid metabolisms and programmed cell death. CellSensor GR-bla HeLa cell line (Invitrogen) contains a beta-lactamase reporter gene under the control of the glucocorticoid response element stably integrated into HeLa cells, a cervical cancer cell line that expresses glucocorticoid receptor. The activation of the reporter gene under culture conditions can be detected by fluorescence intensity. This cell line has been used to screen the Tox21 10K compound library and to identify the compounds that inhibit the GR signaling.
Tox21 Assay Protocol Summary: The GR-bla HeLa cells were dispensed at 1500 cells/5 ul/well in 1536-well black wall/clear bottom plates using a Multidrop Combi (ThermoFisher Scientific, Waltham, MA) dispenser. After the assay plates were incubated at a 37 C/5% CO2 incubator for 4 hours, 23 nL of compounds dissolved in DMSO, positive controls or DMSO only was transferred to the assay plate by a pintool station (Kalypsys, San Diego, CA), followed by addition of 1 uL of dexamethasone (5 nM, final concentration in the well). The plates were incubated at 37 C for 18 hours. After 1 uL of LiveBLAzerTM B/G FRET substrate was added using a Flying Reagent Dispenser (Aurora Discovery, San Diego, CA), the plates were incubated at room temperature for 2 hours, and fluorescence intensity was measured by an Envision plate reader (PerkinElmer, Shelton, CT).
Turning to `CCN(CC)C(=O)[C@@H]1C=C2c3cccc4[nH]cc(c34)C[C@H]2N(C)C1`, the Potency entry was “inactive”.

Consider `CCOP(=O)(N=C1SCCS1)OCC`, for which the Potency entry is “inactive”.

Take `CCOP(=S)(OCC)Oc1cc(-c2ccccc2)on1`: the Potency result is “inactive”.

As to `CNC(=O)Oc1ccccc1C1OCCO1`, the Potency result is “inactive”.

Consider `COC(=O)C1=CCCN(C)C1`, for which the Potency result was “inactive”.

In the case of `CNCC(=O)c1ccc(O)c(O)c1`, the Potency entry was “inactive”.

In the case of `CCCCOC(=O)c1ccccc1N`, the Potency entry was “inactive”.

On to `[Cl][Sn]([Cl])([Cl])[Cl]`, for which the Potency entry was “inactive”.

For the compound `ClC(Br)Br`, the Potency entry was “inactive”.

Take `COc1ccc(C(=O)N2CCCC2=O)cc1`: the Potency result was “inactive”.

As to `Nc1cc(Cl)ccc1O`, the Potency result was “inactive”.

For the compound `COc1cc(OC)nc(NC(=O)NS(=O)(=O)c2ncccc2OCC(F)(F)F)n1`, the Potency entry is “inactive”.

As to `Cc1ncsc1CCCl`, the Potency entry was “inactive”.

In the case of `CCS(=O)(=O)C(C)(C)S(=O)(=O)CC`, the Potency result is “inactive”.

Turning to `ClC(Cl)(Cl)C(Cl)(Cl)Cl`, the Potency result is “inactive”.

Turning to `COc1cccc2c1cc([N+](=O)[O-])c1c(C(=O)O)cc3c(c12)OCO3`, the Potency is 13.8 µM (active).

Turning to `C(CCOCC1CO1)COCC1CO1` (stereo not given), the Potency entry was “inactive”.

`O=[N+]([O-])c1cccc2c([N+](=O)[O-])cccc12`: the Potency entry is “inactive”.

With `CCC#N`, the Potency entry was “inactive”.

On to `CNC(=O)O/N=C(\C)SC`, for which the Potency result was “inactive”.

Turning to `COC(=O)c1ccccc1S(=O)(=O)NC(=O)N(C)c1nc(C)nc(OC)n1`, the Potency entry was “inactive”.

`O=[N+]([O-])c1cccc2cccnc12`: the Potency entry was “inactive”.

Regarding `O=C1OC(=O)C2C1C1(Cl)C(Cl)=C(Cl)C2(Cl)C1(Cl)Cl` (stereo not given), the Potency result was “inactive”.

As to `Nc1cc2c3c(c1)C(c1ccccc1)=N[C@@H](NC(=O)c1cccnc1)C(=O)N3CC2`, the Potency entry was “inactive”.

Turning to `CC1CCCCC1NC(=O)Nc1ccccc1` (stereo not given), the Potency result is “inactive”.

Consider `CCCSP(=S)(OCC)Oc1ccc(Cl)cc1Cl` (stereo not given), for which the Potency entry is “inactive”.

Turning to `COc1ncc(F)c2nc(S(=O)(=O)Nc3c(F)cccc3F)nn12`, the Potency result was “inactive”.

Consider `C=CCC1=C(C)[C@@H](OC(=O)[C@@H]2[C@@H](C=C(C)C)C2(C)C)CC1=O`, for which the Potency was 49 µM (active).

For `O=[N+]([O-])c1ccc(CBr)cc1`, the Potency entry was “inactive”.

As to `CC(C)[N+](=O)[O-]`, the Potency entry is “inactive”.

For `CC(Cl)(Cl)[N+](=O)[O-]`, the Potency entry is “inactive”.

Take `CCc1cc2c(s1)-n1c(C)nnc1CN=C2c1ccccc1Cl`: the Potency was 19 µM (active).

As to `CNC(=O)Oc1cccc(C(C)C)c1`, the Potency entry is “inactive”.

`CCN(Cc1ccc(Cl)nc1)/C(=C/[N+](=O)[O-])NC`: the Potency result was “inactive”.

With `O=S(=O)(O)C(F)(F)C(F)(F)C(F)(F)C(F)(F)C(F)(F)C(F)(F)F`, the Potency result is “inactive”.

In the case of `CNC(=O)N(C)c1nc2ccccc2s1`, the Potency entry was “inactive”.

Regarding `Clc1cccc(N2CCNCC2)c1`, the Potency result is “inactive”.

Regarding `CCCCOP(=O)(O)OCCCC`, the Potency result is “inactive”.

On to `O=P(O)(Oc1ccccc1)Oc1ccccc1`, for which the Potency entry was “inactive”.

As for `CC(C)NCC(O)c1ccc(N)c(C#N)c1` (stereo not given), the Potency entry is “inactive”.
